This passage reports growth results from PubChem BioAssay (NCI).

Compounds without any hit were thinned out: in the full panel of roughly 83,000, 20% have a hit.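 96-well plates, one dose, 48 hours. Percent growth reported; active if below 10.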 Unmarked numbers belong to inactive results. The source made the active and inactive calls.

Some test systems named below: NCI-H23 lung; NCI-H226 lung; NCI-H322M lung; HOP-62 NSCLC; NCI-H460 lung; HOP-92 NSCLC; NCI-H522 lung; A549/ATCC NSCLC; 786-0 renal; COLO 205 colon; DU-145 prostate; K-562 leukemia; MALME-3M melanoma; MDA-MB-231 breast; RXF 393 renal; SF-268 CNS; SF-295 CNS; SF-539 CNS; M14 melanoma.
Holding throughout (assay): NCI-60 one-dose screen, 48 h (100 = growth as untreated, 0 = no growth, -100 = all killed)
Holding throughout (conditions): 10 µM unless noted

In the case of `COc1cc(C2CC(c3ccc(Cl)cc3)=NN2c2ccc(Cl)cc2)cc(OC)c1OC` (stereo unspecified), the growth was 97.4% in the assay with NCI-H23 lung; 88.4% with NCI-H226 lung; 91.1% with NCI-H322M lung; 100% with HOP-62 NSCLC; 97.1% with NCI-H460 lung; 57.7% in the assay with HOP-92 NSCLC. The growth was 88.9% with NCI-H522 lung; 93.9% in the assay on A549/ATCC NSCLC; 98.8% with 786-0 renal; 91.4% in the assay with COLO 205 colon; 106% in the assay on DU-145 prostate; 93.8% with K-562 leukemia. Besides, the growth was 92% in the assay with MALME-3M melanoma; 79.8% with MDA-MB-231 breast; 89.6% in the assay with RXF 393 renal; 90.6% in the assay on SF-268 CNS; 95.3% in the assay on SF-295 CNS; 93.9% with SF-539 CNS. In addition, the growth in the assay on M14 melanoma was 90.3%.

With `Nc1c2c(c(O)c3c1=C(CO)C=N3)=NCCS2`, the growth is -43.9% (active) in the assay with NCI-H23 lung; -85.9% (active) with NCI-H226 lung; -96% (active) in the assay on NCI-H322M lung; -79.3% (active) in the assay on HOP-62 NSCLC; -60.5% (active) in the assay with NCI-H460 lung; -71.2% (active) with HOP-92 NSCLC. In addition, the growth with NCI-H522 lung was -46.4% (active); with A549/ATCC NSCLC, -72% (active); with 786-0 renal, -82.6% (active); in the assay on COLO 205 colon, -72.8% (active); with DU-145 prostate, -93% (active); in the assay on K-562 leukemia, -33.1% (active). The growth in the assay on MALME-3M melanoma is -96.6% (active); in the assay on MDA-MB-231 breast, 2.38% (active); with SF-268 CNS, -47.9% (active); with SF-295 CNS, -94.5% (active); with SF-539 CNS, -95.8% (active); with M14 melanoma it was -89.7% (active).

As for `O=c1[nH]c(N2CCOCC2)nc2scc(-c3ccccc3)c12`, the growth in the assay on NCI-H23 lung was 87.2%; in the assay with NCI-H226 lung, 97.2%; in the assay with NCI-H322M lung, 95%; in the assay on HOP-62 NSCLC, 91.3%; in the assay on NCI-H460 lung, 110%; in the assay on HOP-92 NSCLC it was 79.7%. In addition, the growth with NCI-H522 lung is 77%; in the assay with A549/ATCC NSCLC, 86.8%; with 786-0 renal, 95.2%; with COLO 205 colon, 101%; with DU-145 prostate it was 107%; in the assay on K-562 leukemia, 101%. Besides, the growth in the assay on MALME-3M melanoma was 88.8%; with MDA-MB-231 breast, 108%; in the assay on RXF 393 renal it was 97.5%; in the assay on SF-268 CNS it was 89.4%; with SF-295 CNS it was 96.5%; with SF-539 CNS, 94.3%. Further, the growth in the assay with M14 melanoma was 98.9%.

As to `CC(C)(C)C(=O)OCOP(=O)(OCOC(=O)C(C)(C)C)C1CCCN(OC(=O)c2ccccc2)C1=O` (stereo unspecified), the growth is 16.8% with NCI-H23 lung; 34.9% in the assay with NCI-H226 lung; 21.2% in the assay on NCI-H322M lung; 22.8% with HOP-62 NSCLC; 15.6% with NCI-H460 lung; 29.3% in the assay on HOP-92 NSCLC. The growth with NCI-H522 lung was 12.9%; in the assay with A549/ATCC NSCLC, 24.6%; in the assay with 786-0 renal it was 17.8%; in the assay on COLO 205 colon, 14.3%; in the assay with DU-145 prostate, 36.9%; in the assay on K-562 leukemia, 9.43% (active). The growth is 29.4% in the assay on MALME-3M melanoma; 12.7% with MDA-MB-231 breast; 36% with SF-268 CNS; 57.3% in the assay with SF-295 CNS; 53% in the assay with SF-539 CNS; 47.2% in the assay on M14 melanoma.

In the case of `CC(C)n1c(NCCc2ccc(O)c(O)c2)nc2c1c(=O)n(C)c(=O)n2C`, the growth in the assay on NCI-H23 lung is 87.2%; in the assay on NCI-H226 lung, 90.1%; with NCI-H322M lung, 95.1%; with HOP-62 NSCLC it was 103%; in the assay on NCI-H460 lung, 100%; in the assay with HOP-92 NSCLC, 83.7%. Further, the growth with NCI-H522 lung is 85.2%; in the assay with A549/ATCC NSCLC it was 92.8%; with 786-0 renal, 90.4%; in the assay with COLO 205 colon it was 103%; in the assay with DU-145 prostate, 102%; in the assay with K-562 leukemia, 97.1%. The growth in the assay with MALME-3M melanoma was 97.9%; with MDA-MB-231 breast, 92.2%; with SF-268 CNS it was 94.2%; in the assay with SF-295 CNS, 106%; with SF-539 CNS, 104%; in the assay with M14 melanoma, 98.8%.

As for `C[C@@H](C[C@H](CCO)c1cc(C(F)(F)F)cc(C(F)(F)F)c1)c1ccc2ccccc2c1`, the growth is 85.3% with NCI-H23 lung; 91.1% in the assay with NCI-H226 lung; 99.1% with NCI-H322M lung; 85.6% in the assay on HOP-62 NSCLC; 106% with NCI-H460 lung; 96.5% in the assay on HOP-92 NSCLC. In addition, the growth in the assay with NCI-H522 lung is 76.7%; in the assay with A549/ATCC NSCLC it was 87.7%; in the assay on 786-0 renal, 87.5%; in the assay with COLO 205 colon, 97%; in the assay on DU-145 prostate it was 93.2%; in the assay with K-562 leukemia it was 33%. Besides, the growth in the assay with MALME-3M melanoma is 87.9%; in the assay on MDA-MB-231 breast, 93.6%; with SF-268 CNS it was 81.8%; with SF-295 CNS, 77.8%; with SF-539 CNS it was 94.2%; with M14 melanoma, 79.7%.

Take `CCCCCCCC(=O)SCC/C=C/[C@@H]1CC(=O)NCc2cccc(n2)C2=N[C@@](C)(CS2)C(=O)N[C@@H](C(C)C)C(=O)O1`: the growth is 2.23% (active) in the assay with NCI-H23 lung; -9.02% (active) in the assay on NCI-H226 lung; -5.77% (active) in the assay on NCI-H322M lung; -22.2% (active) in the assay with HOP-62 NSCLC; 5.88% (active) in the assay on NCI-H460 lung; -5.42% (active) in the assay with HOP-92 NSCLC. Besides, the growth is -12.7% (active) with NCI-H522 lung; 0.749% (active) with A549/ATCC NSCLC; 10.8% with 786-0 renal; -61.8% (active) in the assay with COLO 205 colon; 12.3% with DU-145 prostate; 11.1% with K-562 leukemia. Moreover, the growth was 22.7% in the assay with MALME-3M melanoma; 10.2% in the assay with MDA-MB-231 breast; 11.1% in the assay with SF-268 CNS; -62.4% (active) with SF-295 CNS; 20% in the assay with SF-539 CNS; 5.95% (active) in the assay on M14 melanoma.

As for `O=C(c1ccccc1)C(c1ccccc1)N1CCOCC1` (stereo unspecified), the growth is 96.9% in the assay with NCI-H23 lung; 94.8% in the assay with NCI-H226 lung; 105% with NCI-H322M lung; 94.7% with HOP-62 NSCLC; 103% with NCI-H460 lung; 103% in the assay on HOP-92 NSCLC. Besides, the growth in the assay on NCI-H522 lung is 90.4%; in the assay on A549/ATCC NSCLC, 90.2%; with 786-0 renal, 104%; in the assay on COLO 205 colon it was 109%; in the assay on DU-145 prostate, 107%; in the assay with K-562 leukemia, 96%. In addition, the growth is 103% in the assay with MALME-3M melanoma; 105% in the assay with MDA-MB-231 breast; 99.1% with SF-268 CNS; 94.9% with SF-295 CNS; 101% in the assay on SF-539 CNS; 99.8% with M14 melanoma.
